# Compounds without any hit were thinned out: in the full panel of roughly 83,000, 20% have a hit.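 How to read the values: 0–100, growth inhibition (40 = 60% inhibited); 0, no net growth; -100 to 0, cell death (-40 = 40% of starting cells died; -100 = all dead).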 The source made the active and inactive calls.
# Test system: UO-31 renal
# Test: NCI-60 one-dose screen, 48 h (100 = growth as untreated, 0 = no growth, -100 = all killed)
# Details: 10 µM unless noted
# Experimental: Growth inhibition of the UO-31 human tumor cell line is measured as a screen for anti-cancer activity. Cells are grown in 96 well plates and exposed to the test compound for 48 hours. Compounds are tested at a single concentration, which is 10^-5 M for most compounds. The reported endpoint is percent growth (GI% or GIPRCNT), where numbers from 0 - 100% represent growth inhibition, and numbers from -100% - 0 represent cell death. For example, a value of 40 represents 60% growth inhibition. A value of 0 means no net growth occurred over the course of the experiment. A value of -40 indicates 40% of cells at the beginning of the experiment died by the end of the experiment. A value of -100 means all cells are dead at the end of the experiment.
# NCI-60 Human Tumor Cell Lines Screen was performed using the standard one-dose NCI protocol, which is described in more detail at https://dtp.cancer.gov/discovery_development/nci-60/default.htm.
# Compounds with GIPRCNT values below 10 were considered active. Activity score was based on GIPRCNT using the following formula: […]
# Score is 0 for GIPRCNT values of 100 or above, 50 for GIPRCNT values of 0, and 100 for GIPRCNT values of -100.
row,SMILES,growth
1,CCN(CC)CCSc1ncnc2c1cnn2-c1ccc(S(N)(=O)=O)cc1,87.7% (inactive)
2,Cc1ccc(C2=Nc3c(ccc4c(C)c(C)c(=O)oc34)OC2)cc1,82.6% (inactive)
3,Cc1ccc(OCC(=O)Nc2ccc(Oc3ccccc3)cc2)c([N+](=O)[O-])n1,-38.4% (active)
4,O=C(CSc1ncc(-c2ccccc2)n1-c1ccccc1)Nc1ccc(-c2nc3ccccc3s2)cc1,98.4% (inactive)
5,COc1ccc(C2=NN(C(C)=O)C(c3cccc(Nc4ccnc5cc(Cl)ccc45)c3)C2)cc1 (stereo not given),37.5% (inactive)
6,CCCCNCCCN(CCCC)CCCNCCCC,83.7% (inactive)
7,c1ccc(CN=C(NCc2ccccc2)NCc2ccccc2)cc1,61.3% (inactive)
8,CC(=O)N1N=C(c2ccc(Nc3ccnc4cc(Cl)ccc34)cc2)CC1c1ccc(Cl)cc1 (stereo not given),24.1% (inactive)
9,O=C(C(=O)c1cc(Br)ccc1O)c1cc(Br)ccc1O,24.8% (inactive)
10,O=c1c2c(=NCCCN3CCCC3)cc3c(=O)n(CCCN4CCCC4)c(=O)c4c(NCCCN5CCCC5)cc(c(O)n1CCCN1CCCC1)c2c4-3,-34.9% (active)
11,COc1ccc(/C=C/C(=O)c2cccc(NS(C)(=O)=O)c2)cc1,48.6% (inactive)
12,c1ccc2c(-c3nc4ccccc4[nH]3)cccc2c1,60.5% (inactive)
13,CCCCCc1c(C)[nH]c(/C=C2\N=C(c3ccc[nH]3)C=C2Oc2ccc(Cl)cc2)c1C,-53% [100 µM] (active)
14,CCOC(=O)C1=CCC(n2cc(C)c(=O)[nH]c2=O)O1 (stereo not given),96.9% (inactive)
15,C[C@H](C(=O)N[C@@H](Cc1ccc(-c2ccccc2)cc1)C(=O)NC1CC(C)(C)NC(C)(C)C1)c1ccc(-c2ccccc2)c(F)c1,-85.5% (active)
16,O=[N+]([O-])c1ccc2[nH]cc(-c3c4ccccc4cc4[nH]c5ccc([N+](=O)[O-])cc5c34)c2c1,13.2% (inactive)
17,CCN(CC)c1ccc(C(=C2C=CC(=[N+](CC)Cc3cccc(S(=O)(=O)O)c3)C=C2)c2ccc(N(CC)Cc3cccc(S(=O)(=O)O)c3)cc2)cc1,45.4% (inactive)
18,Cc1cc(=O)oc2cc(OCCn3c(C)nn(-c4ccc(Cl)cc4)c3=O)ccc12,42.8% (inactive)
19,CCN(Cc1cccc(S(=O)(=O)[O-])c1)c1ccc(C(=C2C=CC(=[N+](CC)Cc3cccc(S(=O)(=O)O)c3)C=C2)c2ccccc2S(=O)(=O)O)cc1,85.9% (inactive)
20,O[N+]1=CC=CCC1=S.On1ccccc1=S.[Zn],-97.9% (active)

row,SMILES,growth
1,C[C@H]1O[C@@H](O[C@H]2[C@@H](O)C[C@H](O[C@H]3[C@@H](O)C[C@H](O[C@H]4CC[C@]5(C)C6C[C@@H](O)[C@]7(C)[C@@H](C8=CC(=O)OC8)CC[C@]7(O)C6CC[C@@H]5C4)O[C@@H]3C)O[C@@H]2C)C[C@H](O)[C@@H]1O (stereo not given in full),-82.4% (active)
2,COc1cc(C2CC(c3ccc(C)cc3)=NN2C=O)ccc1OCCN(C)C (stereo not given),64.5% (inactive)
3,CCn1cnc(C[C@H](NC(=O)[C@H](CCCCNC(=O)Nc2cc(C(F)(F)F)cc(C(F)(F)F)c2)NC(=O)Nc2cc(C(F)(F)F)cc(C(F)(F)F)c2)C(=O)OC)c1,49.4% [100 µM] (inactive)
4,Cc1ccc(/C=C(/C#N)n2nnc3ncccc32)cc1,24.3% (inactive)
5,CC(=O)c1ccc(NS(=O)(=O)c2ccc([N+](=O)[O-])cc2)cc1,77.8% (inactive)
6,O=C1N=C(N2CCOCC2)S/C1=C\c1cn(-c2ccccc2)nc1-c1ccccc1,44.3% (inactive)
7,C[C@]12CC[C@H](O)CC1=CC[C@@H]1[C@@H]2CC[C@]2(C)C(c3cccnc3)=CC[C@@H]12,36.9% (inactive)
8,O=CN1N=C(c2ccc(Nc3ccnc4cc(Cl)ccc34)cc2)CC1c1ccc(Cl)cc1 (stereo not given),20.6% (inactive)
9,COc1ccc(CC(=O)Nc2nn3c(-c4cc(C(F)(F)F)cc(C(F)(F)F)c4)nnc3s2)cc1,74% (inactive)
10,O=C(COc1cccc(/C=C2\Oc3ccc4ccccc4c3C2=O)c1)c1ccc([N+](=O)[O-])cc1,-41.6% (active)
11,COc1ccc(Oc2ccccc2NC(=O)CNC(=O)c2cccc3ccccc23)cc1,42.4% [5 µM] (inactive)
12,Nc1nc(SCc2cccnc2)c2ncn(C3OC(CO)C(O)C3O)c2n1 (stereo not given),72.7% (inactive)
13,NC(=O)c1cc(Cl)ccc1NC(=O)c1ccccc1-c1ccccc1,30.7% (inactive)
14,O=C(c1ccccc1)c1ccc(Oc2ccc([N+](=O)[O-])cc2[N+](=O)[O-])cc1,48.7% (inactive)
15,COc1cc2c(cc1OC)C(=O)/C(=C/c1cccc(OCC(=O)c3ccccc3)c1)C2,-19.2% (active)
16,CC[C@H]1CN2CCc3cc(OC)c(OC)cc3C2C[C@@H]1CC1NCCc2cc(OC)c(OC)cc21 (stereo not given in full),-37.9% (active)
17,N#CC1c2ccccc2C=CN1C(=O)N(c1ccccc1)c1ccccc1 (stereo not given),36.5% (inactive)
18,CN[C@@H]1C(OC2[C@H](O[C@H]3[C@H](O)[C@@H](O)[C@H](N=C(N)N)[C@@H](O)[C@@H]3N=C(N)N)OC(C)[C@]2(O)CO)OC(CO)C(O)C1O (stereo not given in full),102% (inactive)
19,COc1ccc(C2CC(c3ccc(Nc4ccnc5cc(Cl)ccc45)cc3)=NN2C(C)=O)cc1 (stereo not given),64.7% (inactive)
20,CCOC(=O)Nc1ccc2c3c(cccc13)-c1ccccc1-2,21.1% (inactive)

# From PubChem BioAssay (NCI)
